Experiment [1] has as its target Arylsulfatase A (Homo sapiens) (UniProt P15289). The experiment can be described thus: qHTS screen for enhancers of Arylsulfatase A (ASA1): LOPAC Validation Assay (AID 720538). The gist of the method: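 SV40-transformed fibroblasts from an MLD patient (ASA-I179S) were treated with compound for 48 h at 37 C. They were then lysed with 0.5 mM pNCS substrate (final) for 14 h at room temperature and stopped with NaOH; signal read by fluorescence (Ex 525/Em 598 nm), with increase denoting enhanced activity.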

Experiment [2] can be described thus: qHTS for compounds that reverse cellular toxicity of Amyloid beta (A-beta) peptide in yeast: LOPAC Validation Assay (AID 720559). As to conditions: Potency: rescue of growth toxicity. The procedure, abridged: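 Yeast expressing toxic A-beta grown with pinned compounds at 30 C for 48 hr. Growth measured as absorbance at 600 nm; data normalized to DMSO and to an equimolar FeCl3/clioquinol mixture as positive control.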

The nature of experiment [3]: qHTS for Activators of Parkin Expression: LOPAC Validation Assay (NLuc Reporter) (AID 720572). The gist of the method:
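NLuc signal, read 10 min after reagent and following a prior FLuc read, is normalized to DMSO (0) and positive controls (100%). Cells: neuronal Parkin-promoter coincidence reporter line; compounds tested 7-point, 24 h, 37 C, 5% CO2.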

The nature of experiment [4]: qHTS for Activators of Parkin Expression: LOPAC Validation Assay (FLuc Reporter) (AID 720573; further: potency means the concentration at half of the fitted maximal effect). The procedure, abridged:
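Neuronal cell line stably expressing FLuc/NLuc coincidence reporter under the Parkin promoter, 1,500 cells/well, dosed 24 h after seeding in 7-point series for 24 h at 37 C. FLuc luminescence read; normalized to DMSO and positive control (100%).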

Experiment [5] addresses T1, Hexokinase-4 (Homo sapiens) + Glucokinase regulatory protein (Homo sapiens) (UniProt P35557+Q14397). Description: qHTS assay for inhibitors of recombinant human GCK-GKRP interaction: Diaphorase-coupled assay (AID 743205). The gist of the method: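 Compounds pre-incubated 20 min with substrate, then 10 nM GST-GCK with 10 nM FLAG-GKRP added. GCK activity coupled via G6PDH and diaphorase to resorufin (5 mM glucose, 0.4 mM ATP, 0.15 mM NADP+, pH 7.6), read kinetically over 30 minutes at Ex 525/Em 590 nm.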

Experiment [6] deals with T1, Hexokinase-4 (Homo sapiens) + Glucokinase regulatory protein (Homo sapiens). Description: qHTS assay for inhibitors of recombinant human GCK-GKRP interaction: ADP-Glo assay (AID 743206). The gist of the method:
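Pin-transferred compounds meet a 15 nM GST-GCK/15 nM FLAG-GKRP/2 uM S6P mix (dispense concentrations). ATP is then added to 0.4 mM final with 5 mM glucose, and the reaction runs 60 min at room temperature. ADP is quantified luminescently.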

The target is the same in experiment [7]. Description: qHTS assay for inhibitors of recombinant human GCK-GKRP interaction: HTRF assay (AID 743207). The procedure, abridged:
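HTRF binding of 5 nM GST-GCK and 5 nM FLAG-GKRP with 2 uM S6P in pH 7.1 Hepes buffer (MgCl2, KCl, DTT, Tween 20, BSA). Anti-FLAG XL665 and anti-GST donor added, 60 min at room temperature; 665/615 nm read, normalized to with- and without-GCK controls.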

The target of experiment [8] is DNA polymerase eta (Homo sapiens) (UniProt Q9Y253). The experiment can be described thus: qHTS for Inhibitors of Polymerase Eta: Confirmatory Assay for Cherry-picked Compounds (AID 720502). Further: potency means the concentration at half of the fitted maximal effect. As to conditions: Pol eta primer extension, TAMRA/BHQ fluorescence, 10 min. The procedure, abridged: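 Readout: TAMRA dequenching, ex 525/em 598 nm, read at 0 and 10 min. Enzyme: 10 nM human Pol eta, preincubated with compound 15 min RT. Substrate: 50 nM final annealed primer/reporter/template duplex.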

Structures are written as SMILES. “And” between values parts separate entries of the source, which are not always exact repeats. Equal entries are not always repeated. Results filed as inconclusive are left out. Some of the results follow. The source made the active and inactive calls. The call rests on the fitted dose curve; in most records, active means well fitted curve in the direction sought with a large enough effect; inconclusive means small, poorly fitted or top-dose-only effect, or another doubt; inactive means no such curve, though single readings can be large; an effect the other way counts as inactive or inconclusive.

Sequence of DNA polymerase eta (Homo sapiens) (Q9Y253 whole entry, looked up): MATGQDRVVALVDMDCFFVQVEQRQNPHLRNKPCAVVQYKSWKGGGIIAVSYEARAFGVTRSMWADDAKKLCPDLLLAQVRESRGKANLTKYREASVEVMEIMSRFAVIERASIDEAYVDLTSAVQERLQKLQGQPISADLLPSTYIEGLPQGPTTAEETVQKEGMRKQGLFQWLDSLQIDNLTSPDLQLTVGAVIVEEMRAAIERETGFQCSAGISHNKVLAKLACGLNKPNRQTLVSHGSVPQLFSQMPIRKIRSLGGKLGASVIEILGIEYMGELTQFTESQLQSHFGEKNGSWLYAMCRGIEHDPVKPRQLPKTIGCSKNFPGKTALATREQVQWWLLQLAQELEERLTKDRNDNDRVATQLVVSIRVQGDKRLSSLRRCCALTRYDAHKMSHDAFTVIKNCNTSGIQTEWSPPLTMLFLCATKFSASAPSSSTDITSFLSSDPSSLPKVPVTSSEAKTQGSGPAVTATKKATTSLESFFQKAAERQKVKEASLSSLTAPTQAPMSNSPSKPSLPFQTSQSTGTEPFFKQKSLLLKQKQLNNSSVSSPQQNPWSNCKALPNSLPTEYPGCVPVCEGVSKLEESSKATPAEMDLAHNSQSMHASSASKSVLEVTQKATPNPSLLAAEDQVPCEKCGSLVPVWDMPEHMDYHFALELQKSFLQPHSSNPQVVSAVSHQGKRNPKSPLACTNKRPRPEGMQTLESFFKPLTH
T1 sequence (P35557 whole entry, looked up): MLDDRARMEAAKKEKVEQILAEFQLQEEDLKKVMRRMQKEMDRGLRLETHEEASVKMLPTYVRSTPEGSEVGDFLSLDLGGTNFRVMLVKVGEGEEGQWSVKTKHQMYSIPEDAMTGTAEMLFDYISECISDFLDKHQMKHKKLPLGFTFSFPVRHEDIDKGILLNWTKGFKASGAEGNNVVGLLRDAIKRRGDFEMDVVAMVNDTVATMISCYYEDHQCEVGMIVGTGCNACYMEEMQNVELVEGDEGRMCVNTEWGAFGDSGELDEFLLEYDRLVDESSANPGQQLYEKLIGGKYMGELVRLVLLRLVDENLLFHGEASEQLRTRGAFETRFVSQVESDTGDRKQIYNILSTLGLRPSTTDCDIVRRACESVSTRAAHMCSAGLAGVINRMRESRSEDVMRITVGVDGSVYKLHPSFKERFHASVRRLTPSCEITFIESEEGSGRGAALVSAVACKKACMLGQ
T1 sequence (Q14397 whole entry, looked up): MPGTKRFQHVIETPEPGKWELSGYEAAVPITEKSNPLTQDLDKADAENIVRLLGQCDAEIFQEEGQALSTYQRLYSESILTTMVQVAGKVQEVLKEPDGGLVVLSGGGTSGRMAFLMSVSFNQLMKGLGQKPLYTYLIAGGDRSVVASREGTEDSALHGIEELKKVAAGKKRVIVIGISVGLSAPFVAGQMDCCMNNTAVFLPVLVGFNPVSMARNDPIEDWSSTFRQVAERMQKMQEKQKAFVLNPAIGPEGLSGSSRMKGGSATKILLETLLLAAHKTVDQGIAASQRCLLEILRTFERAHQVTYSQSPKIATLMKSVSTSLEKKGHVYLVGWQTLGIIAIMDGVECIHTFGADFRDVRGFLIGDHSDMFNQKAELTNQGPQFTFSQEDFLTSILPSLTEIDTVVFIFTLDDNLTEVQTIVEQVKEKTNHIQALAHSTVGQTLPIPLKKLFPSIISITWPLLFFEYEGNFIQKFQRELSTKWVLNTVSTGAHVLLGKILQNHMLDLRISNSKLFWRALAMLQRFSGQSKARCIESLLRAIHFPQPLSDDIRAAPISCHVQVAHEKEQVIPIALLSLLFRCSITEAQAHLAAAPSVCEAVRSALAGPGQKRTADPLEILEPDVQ
Sequence of Arylsulfatase A (Homo sapiens) (P15289 whole entry, looked up): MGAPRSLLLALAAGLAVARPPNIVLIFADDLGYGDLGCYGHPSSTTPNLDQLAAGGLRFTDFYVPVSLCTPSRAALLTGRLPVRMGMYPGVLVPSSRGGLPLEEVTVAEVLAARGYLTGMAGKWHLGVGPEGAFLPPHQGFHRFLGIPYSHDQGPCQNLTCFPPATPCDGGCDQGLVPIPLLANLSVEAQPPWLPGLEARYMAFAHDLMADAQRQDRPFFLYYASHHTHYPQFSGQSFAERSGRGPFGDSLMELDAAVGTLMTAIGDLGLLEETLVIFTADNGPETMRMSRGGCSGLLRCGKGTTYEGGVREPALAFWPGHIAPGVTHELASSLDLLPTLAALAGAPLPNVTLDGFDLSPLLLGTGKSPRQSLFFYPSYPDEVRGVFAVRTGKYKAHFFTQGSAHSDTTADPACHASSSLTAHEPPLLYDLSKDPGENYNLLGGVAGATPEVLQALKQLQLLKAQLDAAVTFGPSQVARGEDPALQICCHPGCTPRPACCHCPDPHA

Regarding `Cn1cc(C2=C(c3ccc(Cl)cc3Cl)C(=O)NC2=O)c2ccccc21`, the Potency result in experiment [1], in experiment [2], in experiment [3], in experiment [4], in experiment [6] and in experiment [7] was “inactive” throughout. For the same compound, the result in experiment [5] was inactive.

Turning to `CO/S(=N\S(=O)(=O)c1ccc(Cl)cc1)c1ccc([N+](=O)[O-])cc1` (centres undefined), the Potency entry in experiment [1], in experiment [2], in experiment [3], in experiment [4], in experiment [6] and in experiment [7] was “inactive” in each case. In addition, the result in experiment [5] was inactive.

For `O=C1C(SCCO)=C(SCCO)C(=O)c2ccccc21`, the Potency result in experiment [1], in experiment [2], in experiment [3], in experiment [4] and in experiment [6] was “inactive” each time. The result in experiment [5] was inactive.

Consider `OCC1O[C@H](O)C(Cl)C(O)C1O` (some centres undefined), for which the Potency entry in experiment [1], in experiment [2], in experiment [3], in experiment [4], in experiment [6] and in experiment [7] was “inactive” throughout. In addition, the result in experiment [5] was inactive.

On to `O=c1[nH]c2cc(C(F)(F)F)ccc2n1-c1cc(C(F)(F)F)ccc1O`, for which the Potency result in experiment [1], in experiment [2], in experiment [3], in experiment [4], in experiment [6] and in experiment [7] was “inactive” in each case. Also, in experiment [5], the result was inactive.

For `N[C@@H](CC(=O)O)C(=O)O`, the Potency result in experiment [1], in experiment [2], in experiment [3], in experiment [4], in experiment [6] and in experiment [7] was “inactive” throughout. Also, in experiment [5], the result was inactive.

On to `CCCCCCCCCCCCCCCCCC(=O)NCC(COP(=O)([O-])OCC[N+](C)(C)C)OCC` (centres undefined), for which the Potency entry in experiment [1], in experiment [2], in experiment [3], in experiment [4], in experiment [6] and in experiment [7] was “inactive” in each case. The outcome in experiment [5] was inactive.

As to `CCCCCCCCc1ccc(-c2ccc(C(=O)O)cc2)cc1`, the Potency result in experiment [1], in experiment [2], in experiment [3], in experiment [4], in experiment [6] and in experiment [7] was “inactive” each time. Further, the outcome in experiment [5] was inactive.

`CC1(C)CCC=[N+]1[O-]`: the Potency entry in experiment [1], in experiment [2], in experiment [3], in experiment [4], in experiment [6] and in experiment [7] was “inactive” each time. Further, in experiment [5], the outcome was inactive.

On to `Cc1cc(NC2CCCCC2)nc(-n2nc(C)cc2C)n1`, for which the Potency entry in experiment [1], in experiment [2], in experiment [3], in experiment [4], in experiment [6] and in experiment [7] was “inactive” each time. Also, in experiment [5], the outcome was inactive.

`N=C(N)SCCc1ccc(CCSC(=N)N)cc1`: the Potency entry in experiment [1], in experiment [2], in experiment [3], in experiment [4], in experiment [6] and in experiment [7] was “inactive” throughout. In experiment [5], the result was inactive.

`O=C(O)CC[C@@H](C(=O)O)N1C(=O)c2ccccc2C1=O`: the Potency entry in experiment [1], in experiment [2], in experiment [3], in experiment [4], in experiment [6] and in experiment [7] was “inactive” throughout. For the same compound, the outcome in experiment [5] was inactive.

Consider `CCCC1(C)C(C#N)(C#N)C1(C#N)C#N`, for which the Potency result in experiment [1], in experiment [2], in experiment [3], in experiment [4], in experiment [6] and in experiment [7] was “inactive” in each case. Moreover, the result in experiment [5] was inactive.

Turning to `NCCNC(=O)c1ncsc1-c1cccc(F)c1`, the Potency result in experiment [1], in experiment [2], in experiment [3], in experiment [4], in experiment [6] and in experiment [7] was “inactive” throughout. Also, in experiment [5], the result was inactive.

Regarding `O=C(O)[C@@H]1C[C@@H](C(=O)O)N1`, the Potency entry in experiment [1], in experiment [2], in experiment [3], in experiment [4], in experiment [6] and in experiment [7] was “inactive” throughout. Besides, in experiment [5], the outcome was inactive.

As to `CNC(=O)[C@H]1O[C@@H](n2cnc3c(NCc4ccc(N)cc4)ncnc32)[C@H](O)[C@@H]1O`, the Potency result in experiment [1], in experiment [2], in experiment [3], in experiment [4], in experiment [6] and in experiment [7] was “inactive” throughout. The outcome in experiment [5] was inactive.

For `Cc1cc(NC(=O)Nc2ccc3c(ccn3C)c2)sn1`, the Potency result in experiment [1], in experiment [2], in experiment [3] and in experiment [7] was “inactive” in each case. Also, in experiment [4], the Potency is 5.8 µM (active). In addition, the result in experiment [5] was inactive.

In the case of `CCN1/C(=C/C(C)=O)Sc2ccc(OC)cc21`, the Potency result in experiment [1], in experiment [2], in experiment [3], in experiment [4], in experiment [6] and in experiment [7] was “inactive” in each case. Besides, the result in experiment [5] was inactive.

Regarding `CO/N=C(\C(=O)N[C@@H]1C(=O)N2C(C(=O)O)=C(COC(C)=O)CS[C@H]12)c1csc(N)n1` (stereo in doubt), in experiment [8], the Potency is 15.1 µM (active) and 19 µM (active) and 8.49 µM (active).

Regarding `O=P(O)(O)C(Cl)(Cl)P(=O)(O)O`, the Potency entry in experiment [1], in experiment [2], in experiment [3], in experiment [4], in experiment [6] and in experiment [7] was “inactive” throughout. Besides, the outcome in experiment [5] was inactive.

`O=C(c1ccc(Cl)cc1)N1CCN(c2ccc([N+](=O)[O-])c3ncccc23)CC1`: the Potency entry in experiment [1], in experiment [2], in experiment [3], in experiment [4], in experiment [6] and in experiment [7] was “inactive” in each case. The outcome in experiment [5] was inactive.

For `O=C(O)CCCC[C@@H]1CCSS1`, the Potency entry in experiment [1], in experiment [2], in experiment [3], in experiment [4], in experiment [6] and in experiment [7] was “inactive” throughout. Moreover, the result in experiment [5] was inactive.

Consider `COc1ccccc1N1CCN(CCCCNS(=O)(=O)c2cccc3c(N(C)C)cccc23)CC1`, for which the Potency entry in experiment [1], in experiment [2], in experiment [3], in experiment [4], in experiment [6] and in experiment [7] was “inactive” each time. The outcome in experiment [5] was inactive.

Consider `CC(=O)/C=C1\C(=O)N(C)c2ccccc21`, for which the Potency result in experiment [1], in experiment [2], in experiment [3], in experiment [4], in experiment [6] and in experiment [7] was “inactive” each time. In addition, the outcome in experiment [5] was inactive.

Consider `CN(C)c1nc(N)c(C(=O)N=C(N)N)nc1Cl`, for which the Potency entry in experiment [1], in experiment [2], in experiment [3], in experiment [4], in experiment [6] and in experiment [7] was “inactive” throughout. Also, in experiment [5], the result was inactive.

Turning to `Cc1ccc(S(=O)(=O)/C=C/C#N)cc1`, the Potency entry in experiment [1], in experiment [2], in experiment [3], in experiment [4] and in experiment [7] was “inactive” each time. Further, the outcome in experiment [5] was inactive.

Consider `COc1ccc2c(c1)CCC1C2CC[C@@]2(C)C1CC[C@@H]2NCCCCCCN1C(=O)CCC1=O` (some centres undefined), for which the Potency entry in experiment [1], in experiment [2], in experiment [3], in experiment [4], in experiment [6] and in experiment [7] was “inactive” throughout.

As for `CCCCCCCCCCCCCCCCCCNC(=O)OCC(COP(=O)([O-])OCC[n+]1ccsc1)OC` (centres undefined), the Potency entry in experiment [1], in experiment [2], in experiment [3] and in experiment [7] was “inactive” each time. Also, the outcome in experiment [5] was inactive.
